{"source": "PubChem BioAssay (NCI)", "note": "Where “and” joins values, the source holds several entries; their conditions need not be identical. Identical values can stand only once. The panel holds about 83,000 compounds, 20% with a hit somewhere; the sample as a whole holds those more often.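 Single-dose data. Exposure time 48 hours. Values below 10 considered active.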 A number with no mark means an inactive call. Calls of active or inactive are those of the source."}
{"system": "MDA-MB-468 breast", "assay": "NCI-60 one-dose screen, 48 h (100 = growth as untreated, 0 = no growth, -100 = all killed)", "settings": "10 µM unless noted"}
{"molecule": "O=C1CCc2c(sc3[nH]c(=S)n(Cc4ccccc4)c(=O)c23)C1", "growth": "-3.67% (active)"}
{"molecule": "COc1ccc(C2=Nn3c(NN)nnc3SC2)cc1", "growth": "106%"}
{"molecule": "COC(=O)c1nc(-c2ccc(C)cc2)oc1Sc1ccc(C)cc1", "growth": "121%"}
{"molecule": "F", "growth": "40.9% [6.87 mM]"}
{"molecule": "O=C1C2=C(Nc3cc(Cl)ccc3N2)OC1c1c[nH]c2ccc(COc3ccccc3)cc12", "note": "(stereo unspecified)", "growth": "48.2%"}
{"molecule": "COc1cc2c(=O)n(CCCN(C)C)c3c4cc5c(cc4ccc3c2cc1OC)OCO5", "growth": "57.7%"}
{"molecule": "C=C1C(=O)O[C@H]2[C@H]1CC/C(COC(=O)NCc1ccc(Cn3c(=O)sn(CCI)c3=O)cc1)=C\\CC[C@@]1(C)O[C@@H]21", "growth": "-37.1% (active)"}
{"molecule": "CC1=C(C(=O)OCC2CCN(C(=O)OC(C)(C)C)CC2)[C@H](c2cccc(C#N)c2)C2=C(CC(C)(C)CC2=O)N1", "growth": "59.9%"}
{"molecule": "COC(=O)CC[C@@H](C)[C@H]1CC[C@H]2C3CC[C@@H]4C[C@@H]5CC[C@]4(C)[C@@]3(O5)[C@H](Br)[C@@H](Br)[C@]12C", "note": "(stereo partly specified)", "growth": "99.5%"}
{"molecule": "COc1ccc(C2=NOC(CC(=O)N(CCO)CCO)C2)cc1OC1CCCC1", "note": "(stereo unspecified)", "growth": "90.2%"}
{"molecule": "COC(=O)C(=[N+]=[N-])C(=O)c1ccc([N+](=O)[O-])o1", "growth": "81.7%"}
{"molecule": "CCO/C=N/C1=C(C#N)C(c2ccc(Cl)cc2)c2c(c3ccccc3n(C)c2=O)O1", "note": "(stereo unspecified)", "growth": "54%"}
{"molecule": "CC(=O)c1ccc(N=C(C#N)C2=C(O)c3ccccc3C2=O)cc1", "growth": "94.5%"}
{"molecule": "C=C1CC[C@@H]2[C@](C)(COC(C)=O)[C@H](OC(C)=O)CC[C@@]2(C)[C@@H]1CC(Nc1ccc(S(=O)(=O)Nc2cc(C)on2)cc1)C1=CCOC1=O", "note": "(stereo partly specified)", "growth": "3.23% (active)"}
{"molecule": "CCCCCn1c(=N)n(CC(O)COc2cccc(C)c2)c2ccccc21", "note": "(stereo unspecified)", "growth": "-3.97% (active)"}
{"molecule": "O=C(c1ccc2ncc(-c3nc(NC4CC4)ncc3F)n2c1)N1CCOCC1", "growth": "32.8%"}
{"molecule": "CCN1C(=S)N(c2ccccc2)C2NC(=O)N(/N=C/C=C/c3ccccc3OC)C21", "note": "(stereo unspecified)", "growth": "79%"}
{"molecule": "COc1ccc(OC)c(NC2=C(Cl)C(=O)C(C)=C(C)C2=O)c1", "growth": "-31.6% (active)"}
{"molecule": "O=C(NC1CCOCC1)c1ccc2c(c1)CN(c1ncc(Cc3cccc(-n4cccn4)c3)s1)CC2", "growth": "41.4%"}
{"molecule": "O=C1OC(Oc2ccc(Br)cc2)(c2ccccc2)c2ccccc21", "note": "(stereo unspecified)", "growth": "69.8% and 75.1%"}
{"molecule": "Oc1ccc(Cc2ccc(O)c(C3CC(c4ccc(Cl)cc4)=NN3)c2)cc1C1CC(c2ccc(Cl)cc2)=NN1", "note": "(stereo unspecified)", "growth": "23.3%"}
{"molecule": "CC(=O)Nc1ccc(Sc2ccc([N+](=O)[O-])o2)cc1", "growth": "4.76% (active)"}
{"molecule": "COc1ccc(S(=O)(=O)Nc2cc(/C=C\\c3cc(OC)c(OC)c(OC)c3)ccc2OC)cc1", "growth": "7.65% (active)"}
{"molecule": "CCCC(=O)NC(c1cccnc1)c1ccc2c(C)ccnc2c1O", "note": "(stereo unspecified)", "growth": "-2% (active)"}
{"molecule": "COc1ccc(C(=O)N2NC(=O)/C(=C/c3ccc(F)cc3)N=C2c2ccccc2)cc1", "growth": "90.6%"}
{"molecule": "COc1cc(C2CC(c3ccc(Nc4ccnc5cc(Cl)ccc45)cc3)=NN2c2ccc(Cl)cc2)cc(OC)c1OC", "note": "(stereo unspecified)", "growth": "41.9%"}
